Potency data for 13 molecules are collected here from PubChem BioAssay (NCATS).

Results filed as inconclusive are left out. Calls of active or inactive are those of the source. Calls follow the shape of the dose curve; as a rule, active = well fitted curve in the direction sought with a large enough effect; inconclusive = small, poorly fitted or top-dose-only effect, or another doubt; inactive = no such curve, though single readings can be large; an effect the other way counts as inactive or inconclusive.

Assay [1] in a line: MultiTox-Fluor Cytotoxicity Assay - LYMP1-003 - Live Cells (AID 962). The gist of the method: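 LYMP1-003 human lymphoblastoid cells (2500/well) in complete medium were preincubated 5 hr at 37 C, then exposed to compounds for 16 hr at 37 C. Live-cell protease cleavage of GF-AFC read by fluorescence (Ex/Em 405/510); AC50 from Hill fits.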
A short description of assay [2]: Cell Viability - LYMP1-003 - Assay at 24 hr (AID 963). The gist of the method:
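Human lymphoblastoid LYMP1-003 cells (2500/well) were rested 5 hr at 37 C, then exposed to compounds in complete medium for 24 hr at 37 C. Cellular ATP was quantified by CellTiter-Glo luminescence, and AC50 values came from Hill fits of concentration-response data.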

Assay [3] is described as follows: Cell Viability - LYMP1-003 - Assay at 40 hr (AID 964). Also: nearly all actives have a fitted effect of over 60% in size. The gist of the method:
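Human lymphoblastoid LYMP1-003 cells, 2500/well in complete medium, rested 5 hr at 37 C, then exposed to compounds for 40 hr at 37 C. Viability read as intracellular ATP by CellTiter-Glo luminescence; AC50 from Hill fits of concentration-response data.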

The nature of assay [4]: Cell Viability - LYMP2-003 (AID 965).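 Also: cells exposed to compounds for 24 h before reading; nearly all actives have a fitted effect of over 50% in size.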 Summed up: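 Seed 2500 lymphoblastoid cells/well; incubate 5 hr, 37 C; add compounds; incubate 24 hr, 37 C; add CellTiter-Glo, 30 min RT; read luminescence. AC50 from Hill fit.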
Assay [5] in a line: Cell Viability - LYMP2-005 (AID 967). The gist of the method:
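Acute cytotoxicity is scored as a concentration-dependent drop in intracellular ATP in human lymphoblastoid LYMP2-005 cells after 24 h compound treatment. ATP is quantified by luciferase luminescence, and AC50 is derived by Hill-equation modelling.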

Assay [6] in a line: Cell Viability - LYMP2-009 (AID 968). Also: nearly all actives have a fitted effect of over 55% in size.
Assay [7] can be described thus: Cell Viability - LYMP2-011 (AID 969). Also: nearly all actives have a fitted effect of over 60% in size. Summed up: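 Human lymphoblastoid cells (2500/well) were plated in complete medium, preincubated 5 hr at 37 C, then exposed to compounds for 24 hr at 37 C. Intracellular ATP was read by CellTiter-Glo luminescence, and AC50 came from Hill-equation concentration-response fits.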
Assay [8] in a line: Cell Viability - LYMP2-013 (AID 970). Also: nearly all actives have a fitted effect of over 55% in size. Summed up:
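Human lymphoblastoid cells, 2500/well, were preincubated 5 hr at 37 C, then treated with compounds for 24 hr at 37 C in complete medium. Intracellular ATP was read by CellTiter-Glo luminescence; AC50 from Hill-equation fits of concentration-response data.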

Assay [9] is described as follows: Cell Viability - LYMP2-015 (AID 971). Also: nearly all actives have a fitted effect of over 55% in size. The gist of the method: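 Human lymphoblastoid cells (2500/well) in complete medium were preincubated 5 hr at 37 C, then compound-treated 24 hr at 37 C. Intracellular ATP was read by CellTiter-Glo luminescence after 30 min at room temperature; AC50 came from Hill-equation concentration-response fits.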
Assay [10] can be described thus: Cell Viability - LYMP2-017 (AID 972). Also: nearly all actives have a fitted effect of over 55% in size. The gist of the method: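 Human lymphoblastoid cells (2500/well) were seeded in complete medium, held 5 hr at 37 C, then exposed to compounds for 24 hr at 37 C. Intracellular ATP was read by CellTiter-Glo luminescence after 30 min at room temperature, with AC50 values from Hill-equation fits.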
Assay [11] can be described thus: Cell Viability - LYMP2-019 (AID 973). Also: nearly all actives have a fitted effect of over 55% in size. The gist of the method:
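Human lymphoblastoid cells were seeded at 2500 cells/well, preincubated 5 hr at 37 C, then exposed to compounds for 24 hr at 37 C in complete medium. Intracellular ATP was measured by CellTiter-Glo luminescence; AC50 from Hill fits.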

The nature of assay [12]: Cell Viability - LYMP2-021 (AID 974). The gist of the method: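 Human lymphoblastoid cells (2500/well) were preincubated 5 hr at 37 C, then exposed to compounds for 24 hr at 37 C in complete medium. Intracellular ATP was read by CellTiter-Glo luminescence; AC50 came from Hill-equation fits of concentration-response data.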
Assay [13] in a line: Cell Viability - LYMP2-023 (AID 975). Also: nearly all actives have a fitted effect of over 55% in size. The gist of the method: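 Human lymphoblastoid cells (2500/well) were preincubated 5 hr at 37 C, then exposed to compounds for 24 hr at 37 C in complete medium. Cellular ATP was read by CellTiter-Glo luminescence, and AC50 came from Hill-equation fits.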
Assay [14] can be described thus: Cell Viability - LYMP2-025 (AID 976). Summed up: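 Human lymphoblastoid LYMP2-025 cells (2500/well) were pre-incubated 5 hr at 37 C, then treated with compounds for 24 hr at 37 C in complete medium. Viability was read as intracellular ATP by CellTiter-Glo luminescence; AC50 from Hill fits.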
Assay [15] in a line: Cell Viability - LYMP2-002 (AID 977).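 Also: compound exposure lasted 24 h at 37 °C.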 The gist of the method:
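Cytotoxicity is scored as concentration-dependent loss of cellular ATP in a human lymphoblastoid line after 24 hr compound treatment at 37 C. AC50 is obtained by modelling concentration-response data with the Hill equation.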

Assay [16] can be described thus: Cell Viability - LYMP2-006 (AID 978). Also: nearly all actives have a fitted effect of over 60% in size. Summed up:
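Cells are seeded at 2500 per well and rested 5 hr at 37 C. Compounds are added across a concentration series for 24 hr at 37 C, after which ATP is quantified by luciferase luminescence.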

A short description of assay [17]: Cell Viability - LYMP2-007 (AID 979).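 Also: cells exposed to compound for 24 h before reading; nearly all actives have a fitted effect of over 60% in size.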 Summed up: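 Human lymphoblastoid cells (2500/well) were plated in complete medium, incubated 5 hr at 37 C, then exposed to compounds for 24 hr at 37 C. Intracellular ATP was read by CellTiter-Glo luminescence after 30 min at room temperature; AC50 from Hill fits.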
The nature of assay [18]: Cell Viability - LYMP2-008 (AID 980). Also: nearly all actives have a fitted effect of over 60% in size. The gist of the method:
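Human lymphoblastoid cells (2500/well) were plated, held 5 hr at 37 C, then exposed to compounds for 24 hr at 37 C in complete medium. Intracellular ATP was read by CellTiter-Glo luminescence; AC50 from Hill-fitted concentration-response.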

Assay [19] can be described thus: Cell Viability - LYMP2-010 (AID 981). Also: nearly all actives have a fitted effect of over 55% in size. The gist of the method:
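Human lymphoblastoid LYMP2-010 cells (2500/well) were preincubated 5 hr at 37 C, then exposed to compounds for 24 hr at 37 C in complete medium. Intracellular ATP was measured by CellTiter-Glo luminescence after 30 min at room temperature; AC50 from Hill-fitted concentration-response.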

Assay [20] is described as follows: Cell Viability - LYMP2-012 (AID 982).
Potency is read from the fitted curve at half-maximal effect.

For `Nc1ccc([N+](=O)[O-])cc1O`, the Potency result in assay [1], in assay [2], in [3], in [4], in assay [5] and in [6] was “inactive” throughout. Further, the Potency entry in assay [7], in assay [8], in [9], in [10], in assay [11] and in assay [12] was “inactive” in each case. The Potency entry in [13], in [14], in assay [15], in assay [16], in assay [17] and in assay [18] was “inactive” throughout. The Potency entry in [19] and in assay [20] was “inactive” each time.

As to `CC1(C)S[C@@H]2[C@H](NC(=O)[C@H](N)c3ccccc3)C(=O)N2[C@H]1C(=O)O`, the Potency result in [1], in [2], in assay [3], in [4], in assay [5] and in assay [6] was “inactive” each time. Also, the Potency entry in assay [7], in assay [8], in assay [9], in [10], in assay [11] and in assay [12] was “inactive” each time. Further, the Potency entry in [13], in assay [14], in assay [15], in assay [16], in assay [17] and in assay [18] was “inactive” throughout. In addition, the Potency result in assay [19] and in assay [20] was “inactive” throughout.

For `CC(C)NCC(O)COc1cccc2ccccc12` (stereo unspecified), the Potency result in assay [1], in [2], in [3], in assay [4], in assay [5] and in [7] was “inactive” throughout. For the same molecule, the Potency result in [8], in assay [9], in assay [10], in assay [11], in assay [12] and in assay [13] was “inactive” throughout. The Potency result in assay [14], in assay [15], in assay [16], in assay [17], in assay [18] and in [19] was “inactive” each time. In addition, the Potency entry in assay [20] is “inactive”.

In the case of `COc1cc(/C=C/C(=O)CC(=O)/C=C/c2ccc(O)c(OC)c2)ccc1O`, the Potency result in [1] was “inactive”. Further, the Potency is 50.1 µM (active) in assay [2]; 39.8 µM (active) in assay [3]; 31.6 µM (active) in assay [4]; 25.1 µM (active) in assay [6]; 31.6 µM (active) in [7]; 50.1 µM (active) in assay [8]. For the same molecule, the Potency in assay [9] is 50.1 µM (active); in assay [10] it was 39.8 µM (active); in assay [11], 39.8 µM (active); in [12] it was 50.1 µM (active); in assay [13] it was 50.1 µM (active); in [14], 50.1 µM (active). Further, the Potency in assay [15] was 39.8 µM (active); in [16], 25.1 µM (active); in assay [17] it was 25.1 µM (active); in assay [18], 25.1 µM (active); in assay [19], 25.1 µM (active); in [20], 31.6 µM (active).

For `O=c1cc(-c2ccccc2)oc2ccccc12`, the Potency result in [1], in [2], in assay [3], in [4], in assay [5] and in [6] was “inactive” throughout. The Potency entry in assay [7], in assay [8], in assay [9], in assay [10], in [11] and in [12] was “inactive” each time. Further, the Potency entry in assay [13], in [14], in [15], in [16], in assay [17] and in assay [18] was “inactive” throughout. Further, the Potency result in assay [19] and in [20] was “inactive” each time.

Regarding `N=C1N=C(N)c2cc3ccccc3cc21`, the Potency in assay [1] was 50.1 µM (active); in assay [2] it was 50.1 µM (active); in assay [3] it was 39.8 µM (active); in assay [4], 39.8 µM (active); in assay [5], 39.8 µM (active); in assay [6], 39.8 µM (active). Further, the Potency in assay [7] is 39.8 µM (active); in [8], 39.8 µM (active); in assay [9] it was 50.1 µM (active); in assay [10] it was 39.8 µM (active); in [12], 39.8 µM (active); in [13], 39.8 µM (active). In addition, the Potency in assay [16] was 50.1 µM (active); in assay [17] it was 39.8 µM (active); in assay [18], 39.8 µM (active); in assay [19], 39.8 µM (active); in assay [20], 39.8 µM (active).

Regarding `c1ccc2sc(SSc3nc4ccccc4s3)nc2c1`, the Potency entry in [1], in assay [2], in assay [3], in assay [4], in assay [5] and in [6] was “inactive” each time. For the same molecule, the Potency result in assay [7], in [8], in [9], in assay [10], in [11] and in [12] was “inactive” in each case. The Potency entry in assay [13], in [14], in [15], in [16], in assay [18] and in assay [19] was “inactive” throughout. Also, in assay [20], the Potency entry is “inactive”.

On to `c1cnc2c(c1)ccc1cccnc12`, for which the Potency in assay [3] was 7.94 µM (active).

As to `Nc1ccc(O)c(C(=O)O)c1`, the Potency result in assay [1], in assay [2], in [3], in assay [4], in assay [5] and in [6] was “inactive” throughout. Moreover, the Potency result in [7], in assay [8], in [9], in assay [10], in assay [11] and in assay [12] was “inactive” throughout. The Potency result in assay [13], in [14], in assay [15], in [16], in [17] and in assay [18] was “inactive” in each case. In addition, the Potency result in [19] and in [20] was “inactive” in each case.

In the case of `CN(C)CCC(c1ccc(Cl)cc1)c1ccccn1` (stereo unspecified), the Potency result in assay [1], in [2], in assay [3], in [4], in [5] and in [6] was “inactive” throughout. The Potency result in assay [7], in assay [8], in assay [10], in [11], in assay [12] and in assay [13] was “inactive” each time. In addition, the Potency result in [14], in assay [15], in [16], in [17] and in assay [18] was “inactive” in each case.

For the molecule `Oc1ccccc1O`, the Potency result in assay [4], in assay [10], in [11], in assay [13], in assay [14] and in assay [17] was “inactive” in each case. Besides, in assay [18], the Potency result is “inactive”.

Regarding `CCCOC(=O)c1ccc(O)cc1`, the Potency entry in [1], in assay [2], in assay [3], in assay [4], in [5] and in [6] was “inactive” in each case. The Potency entry in assay [7], in [8], in assay [9], in assay [10], in assay [11] and in assay [12] was “inactive” each time. Besides, the Potency entry in assay [13], in [14], in [15], in [16], in [17] and in [18] was “inactive” in each case. The Potency entry in assay [19] and in [20] was “inactive” throughout.

For `Nc1ccc(O)c([N+](=O)[O-])c1`, the Potency entry in assay [1], in [2], in [4], in assay [5], in [6] and in assay [7] was “inactive” each time. Moreover, the Potency entry in [8], in assay [10], in [12], in assay [13], in [14] and in assay [15] was “inactive” each time. The Potency entry in assay [16], in [17], in assay [18], in assay [19] and in assay [20] was “inactive” throughout.
